About 2,000 (36%) of roughly 5,500 compounds were called active. Inconclusive results (about 18%) are left out. Cut-off read from the data, not from the text of the source: active = normalized growth mostly below about 0.91 (no sharp cut-off); inconclusive = no clear call, values can overlap the other calls; inactive = mostly above about 0.92. This is one part of the list.
Experiment: chemical genetic growth profiling, strain panel (AID 1159580);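 note: tested at 20 µM; growth read once vehicle control cultures reached saturation at 30 °C; 1 = growth at the plate median or of vehicle wells; lower values mean less growth of the strain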
Settings: growth OD

Measured: normalized growth

CCOP(=S)(OCC)Oc1ccc2c(C)c(Cl)c(=O)oc2c1
inactive: S. cerevisiae deletion strains, locus YJR075W, strain HOC1, hits give low values 0.945 | S. cerevisiae deletion strains, locus YKL009W, strain mrt4, hits give low values 0.952 | S. cerevisiae deletion strains, locus YKL068W, hits give low values 0.985 | S. cerevisiae deletion strains, locus YKL085W, strain MDH1 (second series), hits give low values 0.982 | S. cerevisiae deletion strains, locus YKL085W, strain MDH1, hits give low values 0.982 | S. cerevisiae deletion strains, locus YKL160W, strain elf1, hits give low values 1 | S. cerevisiae deletion strains, locus YKL190W, strain CNB1, hits give low values 0.983 | S. cerevisiae deletion strains, locus YKR001C, strain vps1, hits give low values 0.981 | S. cerevisiae deletion strains, locus YKR026C, strain gcn3, hits give low values 0.944 | S. cerevisiae deletion strains, locus YKR091W, strain srl3, hits give low values 0.973 | S. cerevisiae deletion strains, locus YLL001W, strain dnm1, hits give low values 0.988 | S. cerevisiae deletion strains, locus YLL026W, hits give low values 0.946 | S. cerevisiae deletion strains, locus YLL041C, strain sdh2, hits give low values 0.956 | S. cerevisiae deletion strains, locus YLR027C, strain aat2, hits give low values 0.935 | S. cerevisiae deletion strains, locus YLR039C, strain RIC1, hits give low values 0.94 | S. cerevisiae deletion strains, locus YLR058C, strain SHM2, hits give low values 0.971 | S. cerevisiae deletion strains, locus YLR102C, strain apc9, hits give low values 0.985 | S. cerevisiae deletion strains, locus YLR113W, strain HOG1, hits give low values 0.936 | S. cerevisiae deletion strains, locus YLR221C, strain rsa3, hits give low values 0.933 | S. cerevisiae deletion strains, locus YLR258W, strain gsy2, hits give low values 0.969 | S. cerevisiae deletion strains, locus YLR262C, strain YPT6 (second series), hits give low values 0.976 | S. cerevisiae deletion strains, locus YLR262C, strain YPT6, hits give low values 0.929 | S. cerevisiae deletion strains, locus YLR268W, strain sec22, hits give low values 0.965 | S. cerevisiae deletion strains, locus YLR320W, strain mms22, hits give low values 0.914 | S. cerevisiae deletion strains, locus YLR330W, strain CHS5, hits give low values 0.979 | S. cerevisiae deletion strains, locus YLR342W, strain FKS1 (second series), hits give low values 1.01 | S. cerevisiae deletion strains, locus YLR342W, strain FKS1, hits give low values 0.961 | S. cerevisiae deletion strains, locus YLR357W, strain rsc2, hits give low values 0.972 | S. cerevisiae deletion strains, locus YLR370C, strain arc18, hits give low values 0.944 | S. cerevisiae deletion strains, locus YLR371W, strain rom2, hits give low values 0.993 | S. cerevisiae deletion strains, locus YLR384C, strain iki3, hits give low values 0.983 | S. cerevisiae deletion strains, locus YLR418C, strain cdc73, hits give low values 0.956 | S. cerevisiae deletion strains, locus YML016C, strain PPZ1, hits give low values 0.983 | S. cerevisiae deletion strains, locus YML032C, strain rad52, hits give low values 0.979 | S. cerevisiae deletion strains, locus YML120C, strain ndi1, hits give low values 0.962 | S. cerevisiae deletion strains, locus YML124C, strain tub3, hits give low values 0.986 | S. cerevisiae deletion strains, locus YMR058W, strain fet3, hits give low values 0.957 | S. cerevisiae deletion strains, locus YMR078C, strain ctf18, hits give low values 0.979 | S. cerevisiae deletion strains, locus YMR125W, strain sto1, hits give low values 0.97 | S. cerevisiae deletion strains, locus YMR129W, hits give low values 0.97 | S. cerevisiae deletion strains, locus YMR205C, strain PFK2, hits give low values 0.955 | S. cerevisiae deletion strains, locus YMR223W, strain ubp8, hits give low values 0.987 | S. cerevisiae deletion strains, locus YMR231W, strain pep5, hits give low values 0.948 | S. cerevisiae deletion strains, locus YMR263W, strain SAP30, hits give low values 0.972 | S. cerevisiae deletion strains, locus YMR307W, strain GAS1, hits give low values 0.894 | S. cerevisiae deletion strains, locus YNL067W, strain RPL9B, hits give low values 0.981 | S. cerevisiae deletion strains, locus YNL071W, strain lat1, hits give low values 0.944 | S. cerevisiae deletion strains, locus YNL128W, strain TEP1, hits give low values 0.952 | S. cerevisiae deletion strains, locus YNL153C, strain GIM3, hits give low values 0.972 | S. cerevisiae deletion strains, locus YNL183C, strain NPR1, hits give low values 0.974 | S. cerevisiae deletion strains, locus YNL209W, strain ssb2, hits give low values 0.957 | S. cerevisiae deletion strains, locus YNL233W, strain BNI4, hits give low values 0.959 | S. cerevisiae deletion strains, locus YNL248C, strain rpa49, hits give low values 0.96 | S. cerevisiae deletion strains, locus YNL250W, strain rad50, hits give low values 0.98 | S. cerevisiae deletion strains, locus YNL271C, strain bni1, hits give low values 0.99 | S. cerevisiae deletion strains, locus YNL298W, strain CLA4, hits give low values 0.979 | S. cerevisiae deletion strains, locus YNL307C, strain MCK1, hits give low values 0.981 | S. cerevisiae deletion strains, locus YNL322C, strain KRE1 (second series), hits give low values 0.932 | S. cerevisiae deletion strains, locus YNL322C, strain KRE1, hits give low values 0.981 | S. cerevisiae deletion strains, locus YNR049C, strain mso1, hits give low values 0.954 | S. cerevisiae deletion strains, locus YNR052C, strain pop2, hits give low values 0.994 | S. cerevisiae deletion strains, locus YOL006C, strain TOP1, hits give low values 0.884 | S. cerevisiae deletion strains, locus YOL012C, strain htz1 1.3 | S. cerevisiae deletion strains, locus YOL147C, strain pex11, hits give low values 0.993 | S. cerevisiae deletion strains, locus YOR001W, strain rrp6, hits give low values 0.95 | S. cerevisiae deletion strains, locus YOR061W, strain CKA2, hits give low values 0.961 | S. cerevisiae deletion strains, locus YOR069W, strain VPS5, hits give low values 0.979 | S. cerevisiae deletion strains, locus YOR070C, strain gyp1, hits give low values 0.994 | S. cerevisiae deletion strains, locus YOR080W, strain dia2, hits give low values 0.959 | S. cerevisiae deletion strains, locus YOR083W, strain WHI5, hits give low values 0.991 | S. cerevisiae deletion strains, locus YOR106W, strain vam3, hits give low values 0.939 | S. cerevisiae deletion strains, locus YOR136W, strain idh2, hits give low values 0.977 | S. cerevisiae deletion strains, locus YOR144C, strain elg1, hits give low values 0.985 | S. cerevisiae deletion strains, locus YOR184W, strain ser1, hits give low values 0.976 | S. cerevisiae deletion strains, locus YOR231W, strain MKK1, hits give low values 1.03 | S. cerevisiae deletion strains, locus YOR265W, strain rbl2, hits give low values 0.94 | S. cerevisiae deletion strains, locus YOR270C, strain vph1, hits give low values 0.904 | S. cerevisiae deletion strains, locus YOR290C, strain snf2, hits give low values 0.928 | S. cerevisiae deletion strains, locus YOR316C, strain cot1, hits give low values 0.971 | S. cerevisiae deletion strains, locus YPL051W, strain arl3, hits give low values 0.963 | S. cerevisiae deletion strains, locus YPL055C, strain LGE1, hits give low values 0.948 | S. cerevisiae deletion strains, locus YPL078C, strain atp4, hits give low values 0.982 | S. cerevisiae deletion strains, locus YPL106C, strain sse1, hits give low values 0.957 | S. cerevisiae deletion strains, locus YPL240C, strain hsp82, hits give low values 0.95 | S. cerevisiae deletion strains, locus YPL241C, strain CIN2, hits give low values 0.982 | S. cerevisiae deletion strains, locus YPL256C, strain CLN2, hits give low values 1.03 | S. cerevisiae deletion strains, locus YPR119W, strain clb2, hits give low values 0.983 | S. cerevisiae deletion strains, locus YPR141C, strain kar3, hits give low values 0.951 | S. cerevisiae deletion strains, locus YPR163C, strain tif3, hits give low values 0.987 | S. cerevisiae deletion strains, locus YPR167C, strain met16, hits give low values 0.99 | S. cerevisiae deletion strains, strain wtn01, hits give low values 0.989 | S. cerevisiae strains, strain wild type, hits give low values 0.981

Source: PubChem BioAssay AID1159580 (chemical genetic matrix, 2015)
